Potency data for 40 compounds are collected here from PubChem BioAssay (NCATS).

Inconclusive results are not listed. Where a call stands in place of a potency, no number is given. Active and inactive are the calls of the source. The call rests on the fitted dose curve; in most records, active means well fitted activation curve with a large enough effect; inconclusive means small, poorly fitted or top-dose-only effect; inactive means flat fitted curve, though single readings scatter.

Sequence of Cellular tumor antigen p53 (Homo sapiens) (P04637 whole entry, looked up): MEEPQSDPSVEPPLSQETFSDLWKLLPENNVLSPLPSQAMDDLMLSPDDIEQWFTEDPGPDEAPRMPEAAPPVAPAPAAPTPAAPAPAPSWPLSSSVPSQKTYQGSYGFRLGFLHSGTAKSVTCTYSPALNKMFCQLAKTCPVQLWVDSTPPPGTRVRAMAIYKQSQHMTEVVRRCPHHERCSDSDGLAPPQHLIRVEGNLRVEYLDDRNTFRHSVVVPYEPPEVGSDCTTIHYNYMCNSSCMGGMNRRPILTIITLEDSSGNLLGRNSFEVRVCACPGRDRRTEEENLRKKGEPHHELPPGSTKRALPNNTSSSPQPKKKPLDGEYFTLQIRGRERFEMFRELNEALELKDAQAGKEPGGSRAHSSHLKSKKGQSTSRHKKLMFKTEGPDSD

In the test the target is Cellular tumor antigen p53 (Homo sapiens) (UniProt P04637). As to the kind of experiment: Primary qHTS for small molecule compounds that upregulate eGFP-tagged delta133p53alpha (in C-terminal) cells. (AID 2060324). Particulars: NCI-H358 delta133p53alpha-eGFP (C-terminal tag), GFP fluorescence imaging, 24 h; series mostly up to 57.5 µM. From the text:
Assay Development and Screening Technology
National Center for Advancing Translational Sciences (NCATS),
National Institute of Health (NIH), Rockville, Maryland
Cellular senescence (CS) is one of the hallmarks of aging and age-related diseases. Senescent cells are characterized by an irreversible growth arrest, an increase in senescence-associated beta-galactosidase (SA-beta-gal) activity and p16INK4a expression, an activation of the DNA damage response pathways, and the emergence of a senescence-associated secretory phenotype (SASP).
Delta133p53alpha, a human/primate-specific p53 protein isoform, delays or inhibits the induction of CS and SASP in various types of human cells, including progeria-derived fibroblasts, primary normal astrocytes, and CD8+ T lymphocytes. Induction of delta133p53alpha with small molecule compounds may provide therapeutic opportunities for inhibition of senescence/SASP-associated pathologies in progeria syndromes, astrocyte-mediated neuroprotection in neurodegenerative diseases, and possibly prevention and treatment of a wider range of senescence- and aging-associated diseases.
Here we report the development and validation of a cell-based quantitative high throughput screening (qHTS) assay in 1,536-well format. This qHTS assay uses the NCI-H358 cell line with doxycycline-inducible expression of enhanced green fluorescent protein (eGFP)-tagged delta133p53alpha, which allows efficient and highly quantitative measurement of the protein levels.
PROTOCOL TABLE (as described by Inglese J, Shamu CE and Guy RK. 2007)
SEQUENCE No. (e.g., 1, 2, 3, etc.); […] (e.g., Cells, Incubation, Reagent, etc.); VALUE; DESCRIPTION.
1; Cells; 4uL; 800 doxycycline treated cells / well in doxycycline-free media, 1536-well black, clear-bottom low base Aurora microplates.
2; Compounds; 23 nL; Kalypsis pin tool (Wako) equipped with 1536-well pin heads, 5-azacytidine positive control.
3; Incubation; 24 hr; 37C, 5% CO2; 95% relative humidity.
4; Aspiration; 1x; BioTek EL406 washer dispenser (Agilent).
5; Fixing; 3.5% paraformaldehyde, BioTek EL406 washer dispenser (Agilent).
6; Washing; 1x PBS; BioTek EL406 washer dispenser (Agilent).
7; Nuclei staining; 1:1000 dilution of Hoechst 33342 (Thermofisher), BioTek EL406 washer dispenser (Agilent).
8; Incubation; 20 min; in the dark at room temperature.
9; Washing; 2x, 1x PBS (ThermoFisher), BioTek EL406 washer dispenser (Agilent).
10; Reagent; 10 uL; 1x PBS per well, sealed with clear adhesive tape.
11; Detection; Fluorescence, Acumen eX3 laser scanning cytometer (STP Labtech), GFP filters […].
NOTES (numbers refer to sequence numbers above).
1. NCI-H358 cells expressing eGFP-tagged delta133p53alpha were grown in T75 culture flasks and treated with doxycycline for 24h, at 10 ng/ml for eGFP-D133p53a cells (N-terminal cell) and 100 ng/ml for D133p53a-eGFP cells (C-terminal cells). Cells were trypsinized, counted using a Counted 3 Automated Cell Counter (Thermo Fisher), and diluted to a concentration of 200,000 cells/ml. A Multidrop Combi Reagent Dispenser (ThermoFisher) was used to dispense 800 cells/well in […] of doxycycline-free media, into 1536-well black/clear bottom low base plates (AuroraMicroplates).
2. After plating cells, 23 nl of compound library, DMSO vehicle control or positive control (5-azacytidine) were transferred by Pin Tool (Wako). The plate map layout was the same for each plate: (column 1) non-doxycycline treated cells + DMSO vehicle control; (column 2) doxycycline treated cells + DMSO vehicle control baseline; (column 3) doxycycline treated cells + positive control 57.5 uM final concentration 5-azacytidine; (column 4) doxycycline treated cells + serial dilution of 5-azacytidine, 16-point 1:2 titration spanning 1.8 nM to […] final concentration; (columns 5-48) doxycycline treated cells + titration of library compounds.
3. Cells were incubated at 37 °C, 5 % CO2, 95% RH with breathable metal lid for 24h.
4-10. […] […]
As for `c1ccc(C2CC2)c(OCC2=NCCN2)c1`, the Potency entry is “inactive”. For `CC(=O)NBr` the value was “inactive”; for `O=C(NC1CN2CCC1CC2)c1cc2ccoc2cn1` (stereo not given), “inactive”. To `O=C(O)[C@@H]1CCN1` belongs “inactive”; to `NC(N)=NOCCC(N)C(=O)O` (stereo not given), “inactive”; to `C[N+]1(C)CCc2cc3c(cc2[C@H]1[C@@H]1OC(=O)c2c1ccc1c2OCO1)OCO3`, “inactive”.

For `O=C1CC[C@@]2(O)C3Cc4ccc(O)c5c4C2(CCN3CC2CC2)[C@H]1O5` (stereo not given in full), the Potency result was “inactive”. In the case of `NCCc1c[nH]c2ccc(C(N)=O)cc12`, the Potency result is “inactive”. For the compound `CCCN(CCC)[C@@H]1CCc2ccc(O)cc2C1`, the Potency result is “inactive”. For the compound `Cn1cnc(CCN)c1`, the Potency entry was “inactive”. As for `C=CCN1C[C@@H](C)N([C@H](c2ccc(C(=O)N(CC)CC)cc2)c2cccc(OC)c2)C[C@@H]1C`, the Potency entry is “inactive”. For `C#CCN[C@H](C)Cc1ccccc1` the value was “inactive”; for `O=C(O)c1nn(Cc2ccc(Cl)cc2Cl)c2ccccc12`, “inactive”; for `N[C@@H](Cn1oc(=O)[nH]c1=O)C(=O)O`, “inactive”.

As to `CC12NC(Cc3ccccc31)c1ccccc12` (stereo not given), the Potency result was “inactive”. For the compound `O=c1[nH]c2ccccc2n1CCCN1CCC(n2c(=O)[nH]c3cc(Cl)ccc32)CC1`, the Potency result is “inactive”. As for `CCCn1c(=O)c2[nH]c(C3CCCC3)nc2n(CCCOC(=O)c2ccc(S(=O)(=O)F)cc2)c1=O`, the Potency result is “inactive”. With `O=[N+]([O-])c1ccc2nc(N3CCNCC3)ccc2c1`, the Potency entry is “inactive”. For `COc1ccc(C(CN(C)C)C2(O)CCCCC2)cc1` (stereo not given) the value was “inactive”; for `NC(N)=NOCC[C@H](N)C(=O)O`, “inactive”; for `O=[N+]([O-])c1cc(O)c(O)c([N+](=O)[O-])c1`, “inactive”. Regarding `O=c1ccc2[nH]cc(C3=CCNCC3)c2[nH]1`, the Potency entry was “inactive”. To `CC(=O)c1c(O)c(C)c(O)c(Cc2c(O)c3c(c(C(=O)/C=C/c4ccccc4)c2O)OC(C)(C)C=C3)c1O` belongs “inactive”. Regarding `O=P1(N(CCCl)CCCl)NCCCO1` (stereo not given), the Potency result was “inactive”. In the case of `CCCCCN(C)CCC(O)(P(=O)(O)O)P(=O)(O)O`, the Potency entry is “inactive”. Turning to `C[C@]12CCC3C(CC[C@H]4C[C@H](O)CC[C@]34C)C1CC[C@@H]2C(=O)CO` (stereo not given in full), the Potency result is “inactive”. To `C[C@H](Cc1ccc2c(c1)OC(C(=O)O)(C(=O)O)O2)NC[C@H](O)c1cccc(Cl)c1` belongs “inactive”; to `Oc1ccc2c3c1O[C@H]1c4[nH]c5ccccc5c4C[C@@]4(O)C(C2)N(CC2CC2)CCC314` (stereo not given in full), “inactive”; to `CN(N=O)c1ccc(O)c(O)c1`, “inactive”. For `O=C(CCCN1CCC2(CC1)C(=O)NCN2c1ccccc1)c1ccc(F)cc1` the value was “inactive”; for `Nc1ccc(CCN2CCN(c3cccc(C(F)(F)F)c3)CC2)cc1`, “inactive”; for `CCOC(=O)c1ncn2c1[C@@H]1CCCN1C(=O)c1cc(OC)ccc1-2`, “inactive”. `CN1C2CCC1CC(OC(c1ccccc1)c1ccccc1N)C2` (stereo not given): the Potency result is “inactive”. As to `Clc1ccc(N2CC3CCC(C2)N3)nn1`, the Potency result is “inactive”. For `NCC1(CC(=O)O)CCCCC1` the value was “inactive”; for `CC(C)(C)OC(=O)NC1[C@H]2CNC[C@@H]12` (stereo not given in full), “inactive”; for `NCCc1c[nH]c2ccccc12`, “inactive”.

For `C[N+]1(C)CCN(c2ccccc2)CC1`, the Potency entry is “inactive”. For `CNCCc1ccc(O)c(O)c1` the value was “inactive”; for `CC(C)(O)[C@@H]1C2OC(=O)[C@@H]1[C@]1(O)C[C@H]3O[C@]34C(=O)O[C@H]2[C@]14C` (tested in a mixture with another compound), “inactive”.
